# Measured values published in PubChem BioAssay AID686978 (National Center for Advancing Translational Sciences (NCATS), 2013).
# Values joined by “and” are separate entries in the source; they are usually repeats but may differ in a detail not shown here. Equal values may be shown once. Hit rate of the full screen: of about 420,000 compounds, about 64,000 (15%) were called active. Roughly 27% stayed inconclusive and do not appear here. The call rests on the fitted dose curve; in most records, active means well fitted inhibition curve with a large enough effect; inconclusive means small, poorly fitted or top-dose-only effect; inactive means flat fitted curve, though single readings scatter. These entries were drawn from the full list. A call without a number means that no potency is given here.
# Assay: qHTS for Inhibitors of human tyrosyl-DNA phosphodiesterase 1 (TDP1): qHTS in cells in absence of CPT; further: nearly all actives have a fitted effect of over 55% in size
# Conditions: DT40 Tdp1-/- hTDP1 cells, no CPT, ATP luminescence, 48 h; activity change, negative = growth inhibition: at 46.2 µM (top of the series)
# Summary of the method: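 A cellular qHTS used chicken DT40 cells lacking endogenous Tdp1 but carrying stably transfected human TDP1. Compounds were applied without camptothecin, and cell growth kinetics were judged by ATP-dependent luminescence after ≥48 hr.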
# Potency means the concentration at half of the fitted maximal effect.
row,SMILES,Potency
1,O=C(Nc1ccc(N2CCCC2=O)cc1)c1cncc(Br)c1,inactive
2,Cc1ccc(NC(=S)NC(NC(=O)Cc2cccc3ccccc23)C(Cl)(Cl)Cl)cc1 (stereo not given),inactive
3,COC(=O)/C=C\C(=O)Nc1cccc([N+](=O)[O-])c1,2.06 µM (active)
4,Cc1csc2nc(COc3ccc(NC(=O)COc4ccccc4)cc3)cc(=O)n12,inactive
5,COc1ccc(NC(=O)CSc2nnc(C3CC3)n2C)cc1S(=O)(=O)N1CCCCC1,inactive
6,COc1ccc(-c2c(C)c3ccc(O)c(CN4CCN(C)CC4)c3oc2=O)cc1OC,inactive
7,O=C(CSc1n[nH]c(-c2cccs2)n1)N1CCCCC1,inactive
8,CN(C(=O)CC1C(=O)NCCN1Cc1ccc2ccccc2c1)C1CCOCC1 (stereo not given),inactive
9,COc1ccc(/C(N)=N/OC(=O)Oc2ccccc2)cc1,inactive
10,O=C(Nc1ccccc1C(=O)O)c1ccc(N2C(=O)C3CC=CCC3C2=O)cc1 (stereo not given),inactive
11,Cc1ccc(OCCNC(=O)CN2C(=O)NC3(CCCC3)C2=O)cc1,inactive
12,CCOC(=O)C=Cc1ccc(C(=O)OCC)[nH]1,8.2 µM (active)
13,O=c1ccn([C@@H]2O[C@H](CNS(=O)(=O)c3cc4ccccc4s3)[C@@H](O)[C@H]2O)c(=O)[nH]1,inactive
14,CC(C)c1nc2ccc(C(=O)O)cc2[nH]1,inactive
15,Cc1ccc(N2C(=O)CC(N3CCSCC3)C2=O)c(C)c1 (stereo not given),inactive
16,O=C(NCCN1CCOCC1)c1c(F)c(F)c(F)c(F)c1F,inactive
17,CCC1CCC/C1=N\NC(=O)c1ccc(Cl)cc1 (stereo not given),inactive
18,Cc1cc(C)n(CCC(=O)N2CCN(S(=O)(=O)c3ccc(C)c(C)c3)CC2)n1,inactive
19,COc1ccc(C)cc1S(=O)(=O)N(CC(=O)Nc1cccc([N+](=O)[O-])c1)c1ccc(C)cc1,13 µM (active)
20,CCOC(=O)c1oc2ccc(S(=O)(=O)n3nc(-c4ccccc4OC)cc3N)cc2c1C,5.17 µM (active)
21,O=C(CC1Oc2ccccc2NC1=O)NCCCN1CCN(Cc2ccccc2)CC1 (stereo not given),inactive
22,O=C1CCN(C(=O)Nc2ccccc2)N1,inactive

row,SMILES,Potency
1,CCN(CC)CC1(O)CCN(C(=O)c2ccc(Cl)c(Cl)c2)CC1,inactive
2,CCOc1cc2[nH]c(=O)n(CCC(=O)NCc3ccc(OC)cc3)c(=O)c2cc1OCC,inactive
3,CC(=O)c1ccc(NC(c2ccc(F)cc2)c2nnc(-c3ccccc3)o2)cc1 (stereo not given),8.2 µM (active)
4,CCOC(=O)/C(C#N)=C/c1ccc(N2CCN(Cc3ccccc3)CC2)cc1,20.6 µM (active)
5,NS(=O)(=O)c1ccc(CCNC(=O)CN2C(=O)c3ccccc3S2(=O)=O)cc1,inactive
6,COc1ccccc1OCCNCC(O)COc1cccc2[nH]c3ccccc3c12 (stereo not given),16.4 µM (active)
7,C=CCn1c(=NC(=O)c2ccc(S(=O)(=O)N3CCCC3)cc2)sc2cc(NC(C)=O)ccc21,inactive
8,CCOC(=O)CSc1ncc(-c2cccc(Cl)c2)cn1,inactive
9,NS(=O)(=O)c1ccc(CCNC(=O)c2nc(CS(=O)(=O)c3ccc(Cl)cc3)no2)cc1,inactive
10,Cc1cccc(N(C)C(=O)CS(=O)(=O)c2cccc3nsnc23)c1,inactive
11,COc1ccc(NC(=O)N(C)C[C@H]2Oc3ncc(C#C[C@@H](C)O)cc3C(=O)N([C@H](C)CO)C[C@H]2C)cc1,inactive
12,CCCOc1ccc2c3c(c(=O)oc2c1OCCC)CCC3,23.1 µM (active)
13,Cc1c(S(=O)(=O)NC(C)c2ccccc2)c(=O)n(C)c(=O)n1C (stereo not given),inactive
14,Cc1ccc(CNC(=O)C2CCCN(S(C)(=O)=O)C2)cc1 (stereo not given),inactive
15,Cc1ccc(S(=O)(=O)CC(=O)Nc2c(C)n(C)n(-c3ccccc3)c2=O)cc1,inactive
16,O=C(Nc1ccccc1N1CCOCC1)c1csc2c1CCCC2,inactive
17,NC(=O)c1nnsc1-c1ccc(-c2snnc2C(N)=O)cc1,inactive
18,NC(=S)N/N=C/c1coc2cc(Cl)ccc2c1=O,inactive
19,CC(=O)c1c(C)n(-c2ccc(C)cc2)c2ccc(O)cc12,inactive
20,O=C(NCCCN1CCOCC1)c1cc(-c2cccc(O)c2)on1,inactive
21,CCCCC1S/C(=N/N=C/c2cccs2)NC1=O (stereo not given),18.4 µM (active)
22,CC1CCN(C(=S)c2cccc(O)c2)CC1,inactive

row,SMILES,Potency
1,COc1ccc(Cn2ccn(CC(=O)Nc3cc(C)ccc3C)c(=O)c2=O)cc1,inactive
2,COc1cccc(-c2nc(CS(=O)(=O)CC(=O)NCCc3ccc(OC)c(OC)c3)c(C)o2)c1,inactive
3,Cc1ccc(NC(=O)C(Cc2ccccc2)NS(=O)(=O)c2ccc3c(c2)oc(=O)n3C)cc1C (stereo not given),inactive
4,CCOC(=O)c1c(C)oc(C)c(C(=O)OCC)c1=O,inactive
5,COc1ccc(CN2[C@@H](CC(=O)O)c3cc(F)ccc3S2(=O)=O)cc1,inactive
6,CC(C)CC1(C(=O)NCc2ccccn2)C=CCN1C(=O)c1ccccc1 (stereo not given),inactive
7,Cc1ccc(Nc2nc3ccccc3nc2-n2nc(C)cc2C)c(Cl)c1,inactive
8,CCOC(=O)c1ccc(NC(=S)Nc2cc(C)cc(C)n2)cc1,inactive
9,COc1ccc(S(=O)(=O)NC(=O)C2(C)CCN2C(=O)c2ccccc2CCc2ccccc2)cc1 (stereo not given),inactive
10,CC1CCN(S(=O)(=O)c2ccc(S(=O)(=O)NCc3cccnc3)cc2)CC1,inactive
11,Cc1cnc(C(=O)OCC(=O)NCCCc2ccccc2)cn1,inactive
12,CCn1nc(C)cc1C(=O)N1CCCC(C(=O)c2cccc(OC)c2)C1 (stereo not given),inactive
13,CC(NC(=O)CCc1cn(Cc2ccccc2Cl)c2ccccc12)c1ccccc1 (stereo not given),23.1 µM (active)
14,COc1cc(NC(=O)C2CCN(c3cnccn3)CC2)cc(OC)c1,inactive
15,c1ccc2c(c1)nnn2-c1ccncc1,5.17 µM (active)
16,CC(=O)Nc1ccc(OC(=O)COc2ccc(Br)cc2)cc1,inactive
17,CSCCC(NC(=O)c1ccco1)C(=O)NCCc1ccc(F)cc1 (stereo not given),inactive
18,CCN(CC(=O)NC1CCS(=O)(=O)C1)S(=O)(=O)c1ccccc1 (stereo not given),inactive
19,COC(=O)C[C@@H]1C=C[C@@H](NC(=O)c2ccc3c(c2)OCO3)[C@@H](CO)O1,inactive
20,CCc1ccc(CN(Cc2ccco2)C(=O)c2ccccc2Cl)cc1,20.6 µM (active)
21,COC(=O)[C@@]1(Sc2ccc(C)cc2)CC(=O)N(c2cccc(SC)c2)[C@@H]1c1ccccc1,inactive
22,CCN1CCN(C(=O)N[C@@H](C(=O)N[C@@H]2C(=O)N3[C@@H]2SC(C)(C)[C@H]3C(=O)O)c2ccccc2)C(=O)C1=O,inactive

row,SMILES,Potency
1,N#CCCN1CCN(S(=O)(=O)c2ccc(S(=O)(=O)NC3CC3)cc2)CC1,inactive
2,O=C(Cn1nnc(-c2ccccc2)n1)N/N=C/c1ccc(-c2ccc(Cl)cc2)o1,inactive
3,Cc1nc2cnc(Nc3ccccc3)nc2n(Cc2ccc(F)cc2)c1=O,inactive
4,COc1ccc(OC)c(-n2c(=S)[nH]c3cc(C(=O)N4CCCCC4)ccc3c2=O)c1,inactive
5,CCC(=O)N1CCCC1(C)C(=O)Nc1ccc2c(c1)CCN2C(C)=O (stereo not given),inactive
6,CC1(C(=O)NS(=O)(=O)c2ccccc2Cl)CCN1C(=O)c1cccc(F)c1 (stereo not given),inactive
7,CC(C)C(=O)Nc1c(O)c2ccccc2[nH]c1=O,inactive
8,O=c1[nH]c2ccccc2n2c(-c3ccccc3)nnc12,18.4 µM (active) and 11.2 µM (active)
9,CC1C(=O)NC(=O)C1c1ccccc1 (stereo not given),inactive
10,CC(=O)Nc1ccc(S(=O)(=O)Nc2cc(C)cn(Cc3ccc(C)cc3)c2=O)cc1,11.6 µM (active)
11,C=CCNc1nc(Nc2ccc(Cl)cc2)nc(OC)n1,inactive
12,CC(C)C1C(=O)N(Cc2cn(CCC3OCCO3)nn2)CCS(=O)(=O)N1Cc1ccc(-c2ccccc2C(F)(F)F)cc1 (stereo not given),25.9 µM (active)
13,COc1ccccc1NC(=O)C1=C(C)Nc2nc(SCC(=O)c3ccc(C)cc3)nn2C1c1ccccc1C (stereo not given),inactive
14,CCn1c(O)c(N=NC(=O)c2cccc(S(=O)(=O)N3CCCCC3)c2)c2ccccc21,23.1 µM (active)
15,COc1ccc(CNC2CCCCC2)cc1,inactive
16,O=C(Cn1cnc2c(nnn2-c2ccccc2)c1=O)N1CCC(Cc2ccccc2)CC1,20.6 µM (active)
17,COc1cc2nnn(-c3ccncc3)c2cc1OC,inactive
18,CCCC(=O)Nc1nc2ccc(NC(=O)c3c(F)c(F)c(OC)c(F)c3F)cc2s1,0.651 µM (active)
19,CCC(=O)Nc1ccccc1N1CCN(S(C)(=O)=O)CC1,inactive
20,C=C(C)CNC(=O)c1ccc(OC2CCN(C(=O)COC)CC2)cc1,inactive
21,O=C(COC(=O)Cc1ccccc1F)NCCc1ccccc1,inactive
22,N#Cc1cccc(NC(=O)CN2CCCCCC2)c1,inactive

row,SMILES,Potency
1,CN(C(=O)c1cccc(NC(=O)Cc2ccc(NC(=O)C3CCCN(C(=O)C4CCCC4)C3)cc2)c1)C1CCC1 (stereo not given),20.6 µM (active)
2,COC(=O)c1ccc(C(=O)OC)c(NC(=S)N2CCCCC2)c1,inactive
3,OC(C#CCN1CCOCC1)(c1ccccc1)C1CCCCC1 (stereo not given),inactive
4,CCOc1ccc(C(=O)Nc2c3c(nn2-c2ccccc2)CS(=O)(=O)C3)cc1,inactive
5,CCC(C)n1[nH]c(=O)cc1N (stereo not given),inactive
6,COc1ccc(NC(=O)c2ccccc2CC[N+](=O)[O-])cc1,inactive
7,CC1CCc2c(nc3ncnn3c2Nc2ccc(OC(F)(F)F)cc2)C1 (stereo not given),20.6 µM (active)
8,Cc1ccc2c(c1)NCC(C(=O)NC1CCC(C)CC1)O2 (stereo not given),inactive
9,COc1ccc(CCNC(=O)CCC(=O)NC2CCCCC2)cc1OC,inactive
10,COc1ccc(CC(=O)NCc2nnc(SCC(=O)Nc3ncc(C)s3)n2C)cc1,16.4 µM (active)
11,COc1ccccc1OCc1ccc(C(=O)N2CCN(C)CC2)o1,inactive
12,CCOc1ccc(CN2CCN(Cc3ccon3)CC2CCO)cc1 (stereo not given),inactive
13,NC(=S)NN=C1CCCC(C(F)(F)F)C1 (stereo not given),23.1 µM (active)
14,O=C(N/N=C/c1ccccn1)c1ccc(S(=O)(=O)N2CCCCCC2)cc1,inactive
15,CCOC(=O)N1CCN(C(=O)c2cc3c(-c4ccc(Cl)cc4)nn(C)c3s2)CC1,11.6 µM (active)
16,C/C(=N/OC(=O)c1cccc(C(F)(F)F)c1)c1cnccn1,inactive
17,CCc1nn(-c2cc(Oc3cccc4ccccc34)nc(-c3ccccc3)n2)c(N)c1C#N,16.4 µM (active)
18,Cc1ccc(Cn2c(C)c(C(=O)NCc3ccccc3C(F)(F)F)sc2=O)cc1,inactive
19,COc1ccccc1NS(=O)(=O)c1ccc(C(=O)N2CCN(c3ccccc3O)CC2)cc1,16.4 µM (active)
20,Cc1nc2ccccc2c(-c2ccccc2)c1C(=O)c1ccccc1,inactive
21,CSCCC(C(=O)NC1=NCCS1)N1C(=O)c2ccccc2C1=O (stereo not given),inactive
22,CCc1nnc(NC(=O)CSCc2cc(=O)n3cc(C)sc3n2)s1,inactive
